In ChEMBL document CHEMBL4513216, “Probing the Open Global Health Chemical Diversity Library for Multistage-Active Starting Points for Next-Generation Antimalarials” (ACS Infect Dis, 2020):
Hit rate of the full screen: of about 69,000 compounds, about 8,600 (12%) showed an effect of 50% or more. The sample as a whole holds a higher share of strong results than the screen did.

What follows are compounds tested on Plasmodium berghei (assay: Screen against P. berghei liver stage (PbLuc), transformed with Luciferase, at 10uM). Conditions: tested at 10 uM.
Assay type: functional, HepG2

| Structure (SMILES) | INHIBITION |
| --- | --- |
| O=C(c1cccnc1)N1CCCC(c2ncncc2-c2ccncc2)C1 (stereo not given) | 44.8% |
| CCC(C)[C@H](N)c1nnc(SCC(=O)Nc2ccc(C)cc2C)o1 (stereo not given in full) | 40.4% |
| Cc1ccc(CN2C[C@H](N(C)Cc3cncnc3)[C@H]3OCCC[C@H]32)o1 | -3.77% |
| CN(Cc1cccc(OC(F)(F)F)c1)Cc1cnn(C)c1 | -6.51% |
| CCS(=O)(=O)NC1CCc2c(ccc(=O)n2CC2CC2)C1 (stereo not given) | 35.7% |
| Cc1c(C(C)N)cnn1-c1ccccn1 (stereo not given) | -12.1% |
| O=c1cc(N2CCCC2)cnn1CCc1cccc(F)c1 | 52.6% |
| CCc1nnc(NC(=O)Cc2c(C)nc(C)[nH]c2=O)s1 | 13.75% |
| CCOCCC(=O)N1C[C@@H]2CC[C@H]1CN(c1ncccn1)C2 | 43.2% |
| Cc1ccc2c(c1)[C@@H](CC(=O)N(C)C)CCO2 | 14.5% |
| Cc1nc(CN2CCc3ncnc(C)c3CC2)cs1 | 56.3% |
| CCC(=O)N1CCCC1c1nc(N(C)C)ncc1-c1ccc(Cl)cc1 (stereo not given) | 50.8% |
| Cc1ccc(N2CC(c3nccc(C)n3)C2)nn1 | 19.64% |
| CCNc1ncc(CN2CCOC(Cc3cccc(OC)c3)C2)cn1 (stereo not given) | 15.2% |
| CCOCC1CN(c2ncccn2)Cc2cnn(CC3CCOCC3)c21 (stereo not given) | 22.5% |
| CN1CC2(CCCN(c3cc(N4CCCCC4)ncn3)C2)OC1=O (stereo not given) | 60.1% |
| CC(C)N(C)Cc1cc(=O)n2c(n1)CN(C(=O)c1ccc[nH]1)CCC2 | 26.7% |
| O=C(Nc1ccccc1-c1cccs1)N1CCOCC1 | -11.6% |
| CC(C)(NCCOc1ccc(CC#N)cc1)c1nccs1 | -6.34% |
| COCC1CN(c2ccncn2)Cc2cnn(CC3CCCC3)c21 (stereo not given) | 19.5% |
| c1ccc(O[C@@H]2CC[C@H]3[C@H]2OCCN3Cc2ccsc2)nc1 | 20.9% |
| CN(C)C(=O)c1ccc(C2CCCNC2)nc1 (stereo not given) | 12.3% |

| Structure (SMILES) | INHIBITION |
| --- | --- |
| O=C(c1ccc[nH]1)N1CCc2nnc(Cn3cccc3)n2CC1 | -6.25% |
| CCc1cc(CN(C)C(=O)CN2CC(c3ccccc3)CC2=O)on1 (stereo not given) | 9.91% |
| Cc1cnn(CC2CN(CC(=O)Nc3nncs3)CCO2)c1 (stereo not given) | 30.76% |
| Cc1n[nH]c2c1C(c1cnn(C)c1)SCC(=O)N2 (stereo not given) | -2.37% |
| c1ccc(-c2ncc3c(n2)C2(CCN(c4ncccn4)C2)COC3)cc1 (stereo not given) | -39.1% |
| CNC(=O)CC1COCCN1C(=O)C1(c2ccc(Cl)cc2)CCC1 (stereo not given) | 52.1% |
| O=C(Nc1ccc2c(ccn2CCN2CCOCC2)c1)c1ccncc1 | -35.8% |
| Cc1cnn(C2CN(c3ccccc3S(=O)(=O)C(F)(F)F)C2)c1 | 89.4% |
| CN1CCC2(CCN(c3ncc(F)cn3)CC2)C1=O | 30.5% |
| COC1CCN(c2ccc(F)cc2CN(C)CC(N)=O)CC1 | -3.83% |
| Cc1nc(COC[C@@]23CCC[C@@H]2CN(CC2CCOCC2)C3)cs1 | -5.63% |
| CC(C)(C)Oc1ccccc1CNC(=O)C1CCCOC1 (stereo not given) | 29.8% |
| CS(=O)(=O)N1CCN(c2cc(-n3cccc3)ncn2)CC1 | 38.3% |
| Cc1ccc2[nH]c([C@H]3CCN(CC4CCCCC4)C3)nc2c1 | 51.9% |
| Cn1cnnc1SC1CCc2ccccc2NC1=O (stereo not given) | 34.3% |
| Cc1ccc(OCC(=O)N2CCOCC(O)(CN3CCCC3)C2)cc1C (stereo not given) | 37.9% |
| CC(C)Cn1ccc2c(NC(=O)c3n[nH]c4c3CCC4)cccc21 | 90.8% |
| CC1=N[C@@]2(CC[C@@H]3CN(CC(C)C)C[C@@H]32)C(=O)N1CC(C)C | 39.2% |
| O=C(NCc1ccccc1)c1nc2c(o1)CN(C(=O)c1cccnc1)C2 | 53.2% |
| CN1C(=O)C(c2cccnc2)CC12CCN(CCO)CC2 (stereo not given) | -7.24% |
| Cc1ccc(C(C)N(C)Cc2nc3c(cnn3C)c(=O)[nH]2)c(C)c1 (stereo not given) | 8.315% |
| N#Cc1c(C2CC2)cc(-c2ccc(O)cc2)nc1N | -14.9% |

| Structure (SMILES) | INHIBITION |
| --- | --- |
| Cc1ccc(S(=O)(=O)N(CC2CCOC2)C2CC2)cc1N(C)C (stereo not given) | 17.1% |
| Cc1c(NC(=O)c2ccc(Br)cc2)c(C(=O)N(C)C)nn1C | 17.6% |
| Cc1occc1C(=O)N1CCC2(CCC(C(=O)NCC3CC3)O2)CC1 (stereo not given) | -5.94% |
| O=c1[nH][nH]cc1-c1ccnc(NCCc2cccc(O)c2)n1 | 63.4% |
| O=C(CCn1cccn1)N1CCC(c2nnc(-c3ccsc3)o2)CC1 | 5.86% |
| COc1cccc(CNC2CCSC2)c1OC (stereo not given) | -7.85% |
| COc1ccc(NC(=O)N2CCN(CCSc3ccccc3)CC2)cc1 | -28.15% |
| Cn1nc(C(=O)N2CC(Oc3nc4c(Cl)cccc4s3)C2)ccc1=O | 29.6% |
| CCN(C(=O)COC)C(c1cccnc1)c1ccc2c(c1)CCO2 (stereo not given) | 51.8% |
| COc1cc(C2(C(=O)N3CCN(CC(C)(C)O)CC3)CC2)ccc1C | 52.3% |
| CCC(NC(=O)CC1CCN(CC)CC1)c1cn2cccnc2n1 (stereo not given) | -15.3% |
| CCN1CCN(CCNc2nc3ccc(C)cc3c(=O)n2C)CC1 | 71.7% |
| O=C(NCc1cccnc1N1CCCCC1)c1ccc2c(c1)OCO2 | -1.85% |
| O=C(Nc1ccccc1)N1CCC(n2cc3[nH]cccc-3c2=O)CC1 | 32% |
| Cc1ccc2ncccc2c1CN1CC[C@H](N(C)C)[C@H](CCC(=O)O)C1 | -102% |
| CC(=O)N(Cc1ncc(C(C)C)o1)C1CCN(Cc2cc(C)no2)C1 (stereo not given) | 13.95% |
| CC(=O)N1CCC(c2n[nH]cc2-c2ccnc(N)c2)C1 (stereo not given) | 37.5% |
| COC(=O)c1cc(C2CC2)nc2c(C#N)cnn12 | 25.9% |
| CSc1ccccc1CN1CCCn2nc(CNC(=O)N(C)C)cc2C1 | -19.4% |
| Cc1ccc(OCCN2CCCC(c3cc(C(N)=O)[nH]n3)C2)cc1 (stereo not given) | 15.3% |
| CCCN1CCC=C(C2c3nc[nH]c3CCN2C(=O)c2ccco2)C1 (stereo not given) | 25.1% |
| Cc1ccc(S(=O)(=O)NCCCN2CCC(O)CC2)c(F)c1 | 41.4% |

| Structure (SMILES) | INHIBITION |
| --- | --- |
| O=C(c1cnccn1)N1CC[C@H]2[C@@H]1CCC(=O)N2c1cccnc1 | 22.9% |
| CN(Cc1cc[nH]n1)C(=O)c1ccc2c(c1)nc(N1CC[C@H](O)C1)n2C | 22.6% |
| NC(=O)C1CCN(c2ncc(-c3cnccn3)c([C@H]3CCCO3)n2)CC1 | -0.902% |
| Cc1cccc(N2CCC(N3CCC4(CN(C)C(=O)O4)C3)CC2)c1C (stereo not given) | 64.4% |
| Cc1noc(C)c1-c1n[nH]c2c1CN(S(=O)(=O)c1cccs1)CC2 | 61.8% |
| CC(C)c1n[nH]c(C(=O)NC(C)c2ccncc2)c1Br (stereo not given) | -9.76% |
| CC(NC(=O)OC(C)(C)C)c1nnc(S(=O)(=O)Cc2ccc(Cl)cc2)o1 (stereo not given) | -19.1% |
| CCC(=O)Nc1ccc2c(c1)CN(C(=O)c1ccco1)CC2 | -46.6% |
| Cc1ccc(CC(=O)NC2CCN(c3cccc(Cl)c3)C2)cn1 (stereo not given) | 42.7% |
| O=C1NCC[C@]12CN(Cc1ccncc1)C[C@H]2c1ccccc1 | 51.3% |
| CN(CCNC(=O)c1cnc(-c2ccncc2)nc1)S(C)(=O)=O | 25.1% |
| COc1c(CNC2CCN(c3ccccn3)CC2)c(C(C)C)nn1C | 40.2% |
| CO[C@H]1C(=O)N(C)C2(CCNCC2)[C@@H]1C(=O)Nc1ccccc1 | 29% |
| CCOCCOC(C)C(=O)NCc1ccc(N2CCCCC2)cc1 (stereo not given) | 21.7% |
| CCN1CCCC(O)(c2nc(C)c(CCOc3ccccc3F)s2)CC1 (stereo not given) | 7.52% |
| CNC(=O)COC1COC2(CCN(c3ncccn3)CC2)C1 (stereo not given) | 27.5% |
| Cc1nn(C)c2nc(N3CCC(C(O)Cc4ccccc4)CC3)sc12 (stereo not given) | 75.1% |
| O=C(N1CCOCC1)[C@@]12CCO[C@@H]1CCN(CCN1CCCCC1)C2 | -22.9% |
| CN(C)CC1CCCCN1C(=O)c1ccc(N2CCOCC2)cc1 (stereo not given) | 23.4% |
| O=C(CSc1ccccn1)N1C[C@@H]2CC[C@H]1CN(Cc1cscn1)C2 | -38.9% |
| CCn1ncc2c1CCCC2NCc1ccc2c(c1)CCO2 (stereo not given) | 5.03% |
| COc1ccc(-c2nc(C#N)c(N(C)C)o2)cc1S(=O)(=O)N(C)C | 12.8% |

| Structure (SMILES) | INHIBITION |
| --- | --- |
| COc1ccc(CCC(=O)N2CCCCC2Cn2cccn2)cc1F (stereo not given) | -31.8% |
| CS(=O)(=O)NC1CCN(C(=O)c2cnc(-c3cccnc3)nc2)CC1 | -32.8% |
| Cn1cc(C(NCc2ccc(F)cc2)c2cccc(F)c2)cn1 (stereo not given) | 15% |
| Cc1[nH]c(=O)[nH]c(=O)c1CN1CCCC(CCc2ccc(F)c(F)c2)C1 (stereo not given) | 4.48% |
| CC(=O)NCCNC(=O)CN1CCCC1c1c(C)nn(C)c1C (stereo not given) | 60.2% |
| CCOC(=O)c1ccccc1NC(=O)CN(C)Cc1ccccc1Cl | 68.9% |
| CN1C(=O)CC[C@@H]2N(C(=O)CCc3cccnc3)CCCC[C@@]21C | 44.3% |
| CS(=O)(=O)N1CCOCC2(CCN(Cc3ccc[nH]3)CC2)C1 | 57.1% |
| COc1ccc(C(C)N(C)Cc2nc3c(cnn3C)c(=O)[nH]2)cc1 (stereo not given) | 0.7% |
| Cc1nc(C)n(CC2CCCN(CCc3ccccc3)C2)n1 (stereo not given) | 38.8% |
| CN(C)[C@H]1CN(C(=O)CCc2cccc(F)c2)C[C@@H]1C1CC1 | 30.9% |
| CCCc1n[nH]c(C2CN(C(=O)c3ccc4c(c3)COC4)CCO2)n1 (stereo not given) | 15.5% |
| O=C1OCCN1Cc1nc(C2(c3ccc(F)cc3)CCOC2)no1 (stereo not given) | -73.4% |
| COCC(C)NC(=O)CN1CCC(C)CC1 (stereo not given) | 18.4% |
| CC(C)COC(C)C(=O)NCc1ccc(Cn2ccnc2)cc1 (stereo not given) | 58.3% |
| CC(C)Cc1noc(CN2CCN(S(C)(=O)=O)CC2)n1 | 32.78% |
| Cc1nn(C)c2ncc(CN3CCN(Cc4ccco4)CC3)cc12 | 21.2% |
| CN(C)CC1CN(Cc2coc(-c3ccccc3)n2)CCO1 (stereo not given) | -3.2% |
| CC1c2ncc(COc3cccnc3)n2CCN1Cc1ccco1 (stereo not given) | 54.8% |
| CC(=O)N1CCC2(CN(CC3CCCC3)C2)C1 | 39.5% |
| CC(=O)Nc1nc(C2CCN(C(=O)c3cncs3)CC2)cs1 | 48.6% |
| Cc1cc(C(=O)NC(C)c2nnn[nH]2)c2cccc(C)c2n1 (stereo not given) | 60% |
